# Compound activity from PubChem BioAssay.
# Hits are enriched below; roughly 2.8% of the tested compounds scored in any of these assays.
# SENP8 block-1 = inhibitors of human SENP8 protease; inhibition, % at 20 µM; Q96LD8; AID 602440; recombinant SENP8, Nedd8 substrate fluorescence; hit rate 0.64% among 360,000; in the data active = inhibition mostly above about 40%, no sharp cut-off; inactive = mostly below about 27%
# SENP6 inh = SENP6 protease inhibition; Recombinant SENP6 catalytic domain, aminoluciferin luminescence; inhibition, % at 10 µM; hit rate 1.8% among 330,000; AID 2599;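 active = inhibition above about 50% at the single tested dose, limit read from the data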;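 also: plate controls were DMSO wells with enzyme for no effect and DMSO wells lacking enzyme for full effect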
# SENP8 block-2 = inhibitors of human SENP8 protease; Q96LD8; purified SENP8, Z-RLRGG-aminoluciferin cleavage, luminescence; inhibition, % at 10 µM; hit rate 1.2% among 330,000; in the data active = inhibition above about 50%
# SENP7 block = SENP7 protease inhibition; recombinant SENP7, Z-RLRGG-aminoluciferin luminescence, 40 min; Q9BQF6; hit rate 1.5% among 330,000; inhibition, % at 5 µM;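 active = inhibition above about 50% at the single test dose, limit read from the data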;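 also: plate controls were DMSO with enzyme for no effect and no enzyme buffer wells for full effect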
# Target sequence (Q9BQF6 706-1050 limits assumed): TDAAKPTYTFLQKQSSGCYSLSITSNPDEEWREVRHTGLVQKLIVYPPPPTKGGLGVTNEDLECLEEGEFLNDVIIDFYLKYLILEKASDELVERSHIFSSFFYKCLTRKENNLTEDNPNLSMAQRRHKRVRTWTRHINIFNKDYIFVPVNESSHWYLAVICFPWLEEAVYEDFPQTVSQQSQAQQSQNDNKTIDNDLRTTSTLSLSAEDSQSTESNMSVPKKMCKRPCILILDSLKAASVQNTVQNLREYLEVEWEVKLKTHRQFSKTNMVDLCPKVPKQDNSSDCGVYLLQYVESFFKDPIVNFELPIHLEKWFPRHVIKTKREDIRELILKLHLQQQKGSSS
# HSP90 refold inh = HSP90 refolding inhibition in rabbit reticulocyte lysate; hit rate 0.91% among 290,000; inhibition, % at 5.6 µM; AID 1789; luciferase refolding luminescence, 3 h;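 active = inhibition above the screen-wide mean plus 3 SD, computed separately per campaign, cut at about 16% in these data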;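 also: 0% = DMSO wells and 100% = 60 µM geldanamycin wells; inhibitors lower the luminescence because luciferase stays unfolded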
# SENP8 conf = human SENP8 inhibition, confirmed | shares compounds with SENP7 block | Recombinant SENP8, Z-RLRGG-aminoluciferin luminescence, 60 min | inhibition, % at 12.5 µM | hit rate 40% among 6,200;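 active = mean inhibition across replicates above about 50%, limit read from the data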
# SENP6 conf = human SENP6 inhibition, confirmed | recombinant SENP6, Z-RLRGG-aminoluciferin luminescence | shares compounds with SENP7 block | hit rate 58% among 6,200 | inhibition, % at 12.5 µM
# SENP7 confirm = confirmation of human SENP7 protease inhibitors. inhibition, % at 12.5 µM. shares compounds with SENP7 block. AID 488917. recombinant SENP7, Z-RLRGG-aminoluciferin luminescence, 40 min. hit rate 69% among 6,200
# Casp3 SENP sel = selectivity test for SENP inhibitors: human caspase-3 inhibition; inhibition, % at 12.5 µM; purified caspase-3, Z-DEVD-aminoluciferin luminescence, 60 min; hit rate 60% among 6,200; shares compounds with SENP7 block;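 active = mean inhibition above about 50%, limit read from the data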;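 also: plate controls were enzyme with DMSO for no effect and wells without caspase-3 for full effect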
# Target sequence (P42574 28-227 limits assumed): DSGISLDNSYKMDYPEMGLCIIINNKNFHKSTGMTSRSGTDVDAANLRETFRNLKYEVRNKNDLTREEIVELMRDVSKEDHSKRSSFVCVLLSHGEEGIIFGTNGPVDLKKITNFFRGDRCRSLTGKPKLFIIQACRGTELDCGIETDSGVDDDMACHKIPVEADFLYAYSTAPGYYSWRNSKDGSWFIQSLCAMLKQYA
# SENP luc ctr = interferes with luciferase luminescence in SENP counter-screen; inhibition, % at 12.5 µM; hit rate 39% among 6,200; Pre-incubated SENP8/Z-RLRGG-aminoluciferin, luciferase luminescence interference; AID 488919; shares compounds with SENP7 block;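 active = mean inhibition above about 50% when retested at one dose, limit read from the data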;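 also: plate controls were DMSO wells with completed reaction for no effect and substrate without enzyme for full effect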
# Starred values were filed as active, the others as inactive; . = no result shown.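 The calls were made as follows, unless noted: active = mean inhibition above about 50% in the one-dose retest (limit read from the data); inactive = the rest.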
SMILES,SENP8 block-1,SENP6 inh,SENP8 block-2,SENP7 block,HSP90 refold inh,SENP8 conf,SENP6 conf,SENP7 confirm,Casp3 SENP sel,SENP luc ctr
N#CCNC(=O)c1cccn1-c1ncc(C(F)(F)F)cc1Cl,13.8,-3.2,0.8,0.5,3.5,.,.,.,.,.
COc1ccc(C(=O)Oc2ccc(/C=N/O)cc2)cc1,29.2,78.7*,52.9*,61.0*,-1.4,66.9*,66.8*,90.1*,73.2*,33.3
NC(=O)c1c(NC(=O)c2ccccc2C(=O)O)sc2c1CCCC2,1.1,3.8,0.6,4.9,-1.8,.,.,.,.,.
Cc1ccc(NC(=O)CSc2nnc(-c3cnccn3)n2C)cc1C,-0.3,12.2,10.3,-5.5,-6.0,.,.,.,.,.
Fc1ccc(CSc2nc3ccccc3[nH]2)cc1,7.4,82.9*,71.0*,7.2,1.3,82.6*,78.7*,93.9*,74.2*,78.7*
CCN1C(=O)/C(=C/N2CCc3ccccc32)SC1=S,18.3,16.6,3.2,55.9*,0.0,10.8,14.2,14.2,17.4,4.2
O=C(NC(=S)Nc1cc(-c2nc3ccccc3[nH]2)ccc1Cl)c1ccc2c(c1)OCO2,-60.4,43.8,13.8,3.4,-4.4,.,.,.,.,.
COc1ccc2cc(-c3csc(-c4cccnc4)n3)ccc2c1,-133.6,5.3,-13.0,67.1*,0.2,16.7,12.1,14.6,10.2,-0.5
COc1ccc(NC(=O)COC(=O)Cn2cnc3ccccc3c2=O)cc1OC,23.6,-11.5,3.9,2.8,0.1,.,.,.,.,.
O=C(Nc1cccc(F)c1)Nc1ccc2c(c1)OCO2,-0.2,92.5*,84.9*,96.0*,-1.4,83.6*,86.5*,99.2*,85.5*,79.8*
CCc1nc2ccccc2c(C(=O)OCC(=O)Nc2ccc(NC(C)=O)cc2)c1C,12.8,0.3,-9.9,-9.1,.,.,.,.,.,.
N#Cc1c(N)n(CCc2ccc(F)cc2)c2nc3ccccc3nc12,-413.0,61.7*,23.6,15.2,4.6,-16.9,0.0,4.2,-0.9,-1.5
COc1ccc(-c2csc(N3CCSCC3)n2)cc1,10.6,-30.1,-4.4,-1.9,0.1,.,.,.,.,.
CCNC(=O)NC(=O)C(C)Sc1nc2ccccc2c(=O)n1-c1cccnc1 (stereo not given),5.4,-13.5,3.8,-2.0,-0.8,.,.,.,.,.
O=C(N/N=C/c1ccc(C(F)(F)F)cc1)c1ccncc1,14.4,-24.7,-15.8,-1.1,-6.3,.,.,.,.,.
S=c1[nH]nc(C2CCCCC2)n1/N=C/C(Cl)=C\c1ccccc1,19.1,-29.4,-21.9,-2.4,-0.3,.,.,.,.,.
CCOc1ccccc1N1CCN(C(=O)CNC(=O)c2sc3ccccc3c2Cl)CC1,3.3,-2.7,8.3,-1.6,-0.2,.,.,.,.,.
CC(/C=N/NC(=O)c1ccncc1)=C\c1ccc(C(C)C)cc1,-24.8,-26.0,-11.7,-7.0,7.5,.,.,.,.,.
Cc1ccc(NC(=O)NC(=O)CSc2nnc(-c3ccc(Cl)cc3Cl)n2N)c(C)c1,19.2,63.1*,40.0,58.5*,-0.4,56.4*,55.8*,83.1*,32.4,72.2*
Cc1c([N+](=O)[O-])c(C(=O)Nc2ccc3c(c2)OCCO3)nn1C,11.6,74.8*,42.4,73.3*,-1.6,68.5*,66.3*,87.1*,89.3*,72.3*
COc1ccc(/C=N/N(C)C2=NCCN2)c(OC)c1OC,11.5,-1.6,-5.8,-6.5,-1.8,.,.,.,.,.
COc1ccc2ccccc2c1/C=N/Nc1ccc(Cl)c(C(=O)O)c1,-183.4,10.0,4.7,9.1,11.8,.,.,.,.,.
O=c1cc(CCl)nc2sc3ccccc3n12,-3.4,-21.2,-10.5,-3.9,3.7,.,.,.,.,.
COc1ccc(COC(=O)C2=C(C)NC(=O)NC2c2ccc(F)cc2)cc1 (stereo not given),15.5,-23.3,-12.1,2.6,-0.3,.,.,.,.,.
Cn1cccc1C(=O)Nc1ccc(N2CCOCC2)cc1,16.0,24.4,37.0,62.0*,.,58.8*,53.6*,82.3*,84.7*,32.9
SMILES,SENP8 block-1,SENP6 inh,SENP8 block-2,SENP7 block,HSP90 refold inh,SENP8 conf,SENP6 conf,SENP7 confirm,Casp3 SENP sel,SENP luc ctr
CCOC(=O)c1c(C)[nH]c(C)c1S(=O)(=O)NCc1ccccc1C,0.9,-13.3,-8.8,-14.8,1.2,.,.,.,.,.
CCCSc1ccc(C(=O)Nc2ccc(F)cc2F)cn1,13.8,52.5*,35.6,67.9*,-1.0,0.8,-0.6,18.8,22.4,-7.0
O=C(CN1CCCCCC1)OCCN=C1NS(=O)(=O)c2ccccc21,27.1,-20.2,-6.3,-6.2,-1.2,.,.,.,.,.
CCS(=O)(=O)N1Cc2ccccc2CC1C(=O)Nc1nc2ccccc2[nH]1 (stereo not given),0.1,7.1,5.9,4.0,4.5,.,.,.,.,.
COc1cccc(-c2nc(-c3ccncc3)no2)c1,0.6,77.5*,69.7*,80.3*,1.1,72.9*,77.8*,94.2*,86.4*,61.4*
COc1ccc(C(=O)Nc2ccc(Cl)c(Cl)c2)c(OC)n1,8.7,11.7,-5.5,51.3*,-5.0,17.8,14.0,25.3,33.8,14.1
Nc1nn(-c2ccccc2)c(N)c1N=Nc1ccc2c(c1)OCO2,40.0,61.8*,9.4,28.9,1.5,39.9,41.4,76.2*,44.9,60.7*
O=C(N/N=C/c1ccc([N+](=O)[O-])cc1)c1[nH]ncc1Br,20.3,85.6*,72.5*,84.8*,-1.1,-4.0,9.1,48.4,88.2*,15.1
c1ccc(C2[C@H]3CN(Cc4cccnc4)[C@H](c4ccccc4)C34CC2(c2cccnc2)C4)cc1 (stereo not given in full),31.2,-2.3,1.0,-3.2,.,.,.,.,.,.
c1ccc(CN2CCN(c3ncccn3)CC2)cc1,11.5,-20.5,-9.2,-0.7,-0.3,.,.,.,.,.
O=C(/C=C/c1ccccc1)c1ccccn1,-39.4,34.3,3.1,-6.1,-5.3,.,.,.,.,.
O=C(COC(=O)c1ccc(O)cc1)Nc1ccccc1[N+](=O)[O-],22.0,56.8*,37.3,7.9,0.1,45.9,38.7,69.5*,52.3*,41.6
O=C(CC1Nc2cccc3cccc(c23)NC1=O)Nc1ccccc1 (stereo not given),-106.4,86.9*,2.3,52.6*,3.8,7.7,9.5,-5.4,-0.6,-2.3
O=C(Nc1sc2c(c1C(=O)O)CCCCC2)c1ccccc1F,-87.4,95.7*,94.2*,86.0*,2.6,96.7*,97.8*,101.6*,94.9*,79.5*
O=C(Nc1nc2ccc(F)cc2s1)c1ccccn1,.,95.1*,95.1*,99.5*,56.5*,92.4*,98.3*,101.8*,96.4*,48.5
CCC(=NCc1ccco1)c1c(C(F)(F)F)[nH]n(-c2nc3ccccc3s2)c1=O,2.7,95.6*,88.5*,95.8*,2.5,72.9*,70.4*,90.3*,89.7*,81.0*
O=C(c1ccccn1)C1CCCN(Cc2cn[nH]c2-c2cc3ccccc3o2)C1 (stereo not given),10.0,10.6,-1.6,-2.9,-3.2,.,.,.,.,.
O=C(c1ccc2c3n(nc2c1)-c1ccccc1CO3)N1CCCCC1,-8.3,96.5*,91.3*,94.6*,.,97.3*,97.7*,101.3*,97.2*,96.3*
